About 8,800 targets were measured; listed, in parts, are those with a hit and a random draw of the rest. About 0.5% of all pairs of compound and target were hits. A number with no mark means an inactive call.

Holding throughout (experiment): log2 fold change, soluble protein after heating vs DMSO (PISA); higher = thermal stabilisation; K562 lysate, 10 uM; active = over 0.2 and 3.5 SD of the protein, either way, in both replicates (recomputed)
Compound in one experiment: CS(=O)(=O)CCNCc1ccc(-c2ccc3ncnc(Nc4ccc(OCc5cccc(F)c5)c(Cl)c4)c3c2)o1 [lapatinib]
A digest of the protocol:
(§1)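 To prepare the extract, K562 pellets were dounce-homogenised in PBS pH 7.4 with 1 mM MgCl2, giving crude material at 1 mg/mL protein. This was treated with 10 μM compound for 30 min, then heated in aliquots for 3 min over 48°C-58°C before pooling and addition of NP-40 to 0.5% at 4°C. Centrifugation at 21,000xg for 90 min left soluble protein in the supernatant, which TMTpro 16plex LC-MS/MS quantified with equalised channel sums. Results are log-two fold changes in thermal stability compared with solvent controls, from duplicates.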

Compound in a further experiment: CS(=O)(=O)N1CCN(Cc2cc3nc(-c4cccc5[nH]ncc45)nc(N4CCOCC4)c3s2)CC1 [pictilisib]
A digest of the protocol:
as §1

Compound in another experiment: C[C@@H](Oc1cc(-c2cnn(C3CCNCC3)c2)cnc1N)c1c(Cl)ccc(F)c1Cl [crizotinib]
The essentials: as §1

Compound in experiment [1]: C[C@H](C1=CC=C(C=C1)C(=O)NC2=C3C=CNC3=NC=C2)N
The essentials:
as §1

Compound in another experiment: C[C@H](Nc1ncnc2nc[nH]c12)c1cc2cccc(Cl)c2c(=O)n1-c1ccccc1 [duvelisib]
A digest of the protocol:
as §1

Compound in a further experiment: Cc1cc(Nc2cc(CN3CCOCC3)c3nc(C)c(Cc4ccc(Cl)cc4F)n3n2)n[nH]1 [gandotinib]
A digest of the protocol: as §1

Compound in a further experiment: Cc1cc(Nc2cc(N3CCN(C)CC3)nc(Sc3ccc(NC(=O)C4CC4)cc3)n2)n[nH]1 [tozasertib]
A digest of the protocol:
as §1

Compound in another experiment: Cc1ccc(-n2nc(C(C)(C)C)cc2NC(=O)Nc2ccc(OCCN3CCOCC3)c3ccccc23)cc1 [doramapimod]
The essentials:
as §1

Compound in another experiment: Cc1ccc(NC(=O)c2ccc(CN3CC[C@H](N(C)C)C3)c(C(F)(F)F)c2)cc1Nc1nccc(-c2cncnc2)n1 [bafetinib]
The essentials:
as §1

Compound in experiment [2]: Cc1cccc(CC(=O)N2CCc3c2ccc(-c2cn(C)c4ncnc(N)c24)c3F)n1
The essentials:
as §1

Compound in a further experiment: Cc1cn(-c2cc(NC(=O)c3ccc(C)c(Nc4nccc(-c5cccnc5)n4)c3)cc(C(F)(F)F)c2)cn1 [nilotinib]
A digest of the protocol:
as §1

Compound in experiment [3]: Cc1nc(Nc2n[nH]c3c2CN(C(=O)N[C@H](CN(C)C)c2ccccc2)C3(C)C)c2sccc2n1
A digest of the protocol: as §1

Compound in another experiment: Cc1nc(Nc2ncc(C(=O)Nc3c(C)cccc3Cl)s2)cc(N2CCN(CCO)CC2)n1 [dasatinib]
A digest of the protocol: as §1

Compound in experiment [4]: Cc1ncc(-c2ccnc(Nc3ccc(S(C)(=O)=O)cc3)n2)n1C(C)C
The essentials: as §1

Compound in experiment [5]: Cn1cc(-c2ccc3c(c2)CCN3C(=O)Cc2cccc(C(F)(F)F)c2)c2c(N)ncnc21
A digest of the protocol:
as §1

Compound in another experiment: Cn1cc(CNCC2CCN(c3ncc(C(=O)NO)cn3)CC2)c2ccccc21 [quisinostat]
The essentials:
as §1

Compound in a further experiment: Cn1cncc1[C@@](N)(c1ccc(Cl)cc1)c1ccc2c(c1)c(-c1cccc(Cl)c1)cc(=O)n2C [tipifarnib]
A digest of the protocol: as §1

Compound in experiment [6]: NC(=O)Nc1cc(-c2cccc(F)c2)sc1C(=O)N[C@H]1CCCNC1
The essentials: as §1

Compound in experiment [7]: NC(=O)c1cnc(N[C@@H]2CCCC[C@@H]2N)nc1Nc1cccc(-n2nccn2)c1
The essentials: as §1

Compound in experiment [8]: NC1(c2ccc(-c3nc4ccn5c(=O)[nH]nc5c4cc3-c3ccccc3)cc2)CCC1
A digest of the protocol: as §1

UniProt Q9Y6M1, sequence (Q9Y6M1 whole entry, looked up): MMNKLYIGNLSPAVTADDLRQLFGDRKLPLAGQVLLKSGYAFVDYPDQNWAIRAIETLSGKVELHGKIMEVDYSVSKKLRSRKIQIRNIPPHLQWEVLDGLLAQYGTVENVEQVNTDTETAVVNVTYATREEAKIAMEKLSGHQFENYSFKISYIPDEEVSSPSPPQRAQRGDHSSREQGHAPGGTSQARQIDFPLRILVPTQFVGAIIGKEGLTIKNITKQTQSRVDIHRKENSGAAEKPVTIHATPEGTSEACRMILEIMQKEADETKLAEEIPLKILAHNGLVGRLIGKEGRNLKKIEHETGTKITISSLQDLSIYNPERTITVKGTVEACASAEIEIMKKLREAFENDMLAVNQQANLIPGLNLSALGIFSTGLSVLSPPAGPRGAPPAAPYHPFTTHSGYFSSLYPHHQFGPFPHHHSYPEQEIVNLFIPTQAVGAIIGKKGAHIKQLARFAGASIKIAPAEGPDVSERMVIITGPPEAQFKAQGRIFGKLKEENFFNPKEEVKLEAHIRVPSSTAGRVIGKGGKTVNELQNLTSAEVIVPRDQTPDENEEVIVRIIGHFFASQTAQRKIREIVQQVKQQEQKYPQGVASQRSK
UniProt Q9ULR0, sequence (Q9ULR0 whole entry, looked up): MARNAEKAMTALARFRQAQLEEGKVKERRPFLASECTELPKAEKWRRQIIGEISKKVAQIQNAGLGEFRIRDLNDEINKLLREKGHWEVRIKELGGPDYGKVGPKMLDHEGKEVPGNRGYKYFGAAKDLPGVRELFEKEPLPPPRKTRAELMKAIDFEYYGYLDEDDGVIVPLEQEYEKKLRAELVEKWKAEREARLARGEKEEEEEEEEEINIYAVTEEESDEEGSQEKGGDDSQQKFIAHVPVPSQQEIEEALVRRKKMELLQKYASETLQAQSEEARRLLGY
UniProt Q9BT25, sequence (Q9BT25 whole entry, looked up): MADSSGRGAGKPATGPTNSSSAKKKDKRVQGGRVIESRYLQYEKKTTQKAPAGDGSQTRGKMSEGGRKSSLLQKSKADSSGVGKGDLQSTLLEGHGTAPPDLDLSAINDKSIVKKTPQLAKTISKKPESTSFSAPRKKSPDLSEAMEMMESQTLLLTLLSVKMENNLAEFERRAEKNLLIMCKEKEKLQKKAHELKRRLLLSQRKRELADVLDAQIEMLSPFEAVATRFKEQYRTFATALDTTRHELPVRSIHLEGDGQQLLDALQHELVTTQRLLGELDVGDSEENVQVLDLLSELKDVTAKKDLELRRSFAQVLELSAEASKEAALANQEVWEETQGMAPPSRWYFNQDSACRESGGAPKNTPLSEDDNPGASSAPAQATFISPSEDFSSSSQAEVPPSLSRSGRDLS
UniProt Q8IU81, sequence (Q8IU81 whole entry, looked up): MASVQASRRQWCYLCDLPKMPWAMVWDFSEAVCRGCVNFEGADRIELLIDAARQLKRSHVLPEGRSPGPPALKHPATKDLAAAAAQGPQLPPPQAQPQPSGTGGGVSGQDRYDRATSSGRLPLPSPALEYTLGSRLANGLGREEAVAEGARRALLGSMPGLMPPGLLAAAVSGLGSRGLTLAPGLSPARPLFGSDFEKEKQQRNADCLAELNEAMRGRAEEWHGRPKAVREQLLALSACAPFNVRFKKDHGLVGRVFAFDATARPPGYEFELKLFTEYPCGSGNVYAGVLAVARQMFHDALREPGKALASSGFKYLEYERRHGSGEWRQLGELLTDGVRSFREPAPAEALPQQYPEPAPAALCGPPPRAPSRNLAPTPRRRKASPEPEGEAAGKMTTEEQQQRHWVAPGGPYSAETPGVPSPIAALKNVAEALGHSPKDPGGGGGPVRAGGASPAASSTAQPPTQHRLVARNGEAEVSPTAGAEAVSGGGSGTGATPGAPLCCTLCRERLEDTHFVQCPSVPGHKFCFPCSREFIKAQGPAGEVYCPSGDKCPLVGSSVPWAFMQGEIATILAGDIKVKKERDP
UniProt P25098, sequence (P25098 whole entry, looked up): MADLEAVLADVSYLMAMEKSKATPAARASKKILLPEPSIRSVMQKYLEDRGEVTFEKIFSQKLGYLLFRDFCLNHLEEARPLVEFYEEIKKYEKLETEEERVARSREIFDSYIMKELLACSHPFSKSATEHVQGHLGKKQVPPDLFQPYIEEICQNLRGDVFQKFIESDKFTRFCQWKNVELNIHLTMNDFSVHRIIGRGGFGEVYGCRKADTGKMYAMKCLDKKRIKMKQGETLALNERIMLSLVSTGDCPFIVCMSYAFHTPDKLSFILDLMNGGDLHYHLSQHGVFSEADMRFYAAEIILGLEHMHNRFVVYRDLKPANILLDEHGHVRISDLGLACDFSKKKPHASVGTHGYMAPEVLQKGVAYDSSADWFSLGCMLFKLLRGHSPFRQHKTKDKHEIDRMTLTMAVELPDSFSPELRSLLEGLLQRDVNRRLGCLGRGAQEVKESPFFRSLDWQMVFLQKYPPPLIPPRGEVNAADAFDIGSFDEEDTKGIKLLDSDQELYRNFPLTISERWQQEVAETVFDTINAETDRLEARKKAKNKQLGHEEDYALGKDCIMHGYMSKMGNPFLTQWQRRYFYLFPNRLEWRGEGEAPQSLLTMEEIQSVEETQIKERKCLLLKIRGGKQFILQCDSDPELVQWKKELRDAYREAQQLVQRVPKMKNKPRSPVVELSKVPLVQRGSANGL
UniProt Q8N201, sequence (Q8N201 whole entry, looked up): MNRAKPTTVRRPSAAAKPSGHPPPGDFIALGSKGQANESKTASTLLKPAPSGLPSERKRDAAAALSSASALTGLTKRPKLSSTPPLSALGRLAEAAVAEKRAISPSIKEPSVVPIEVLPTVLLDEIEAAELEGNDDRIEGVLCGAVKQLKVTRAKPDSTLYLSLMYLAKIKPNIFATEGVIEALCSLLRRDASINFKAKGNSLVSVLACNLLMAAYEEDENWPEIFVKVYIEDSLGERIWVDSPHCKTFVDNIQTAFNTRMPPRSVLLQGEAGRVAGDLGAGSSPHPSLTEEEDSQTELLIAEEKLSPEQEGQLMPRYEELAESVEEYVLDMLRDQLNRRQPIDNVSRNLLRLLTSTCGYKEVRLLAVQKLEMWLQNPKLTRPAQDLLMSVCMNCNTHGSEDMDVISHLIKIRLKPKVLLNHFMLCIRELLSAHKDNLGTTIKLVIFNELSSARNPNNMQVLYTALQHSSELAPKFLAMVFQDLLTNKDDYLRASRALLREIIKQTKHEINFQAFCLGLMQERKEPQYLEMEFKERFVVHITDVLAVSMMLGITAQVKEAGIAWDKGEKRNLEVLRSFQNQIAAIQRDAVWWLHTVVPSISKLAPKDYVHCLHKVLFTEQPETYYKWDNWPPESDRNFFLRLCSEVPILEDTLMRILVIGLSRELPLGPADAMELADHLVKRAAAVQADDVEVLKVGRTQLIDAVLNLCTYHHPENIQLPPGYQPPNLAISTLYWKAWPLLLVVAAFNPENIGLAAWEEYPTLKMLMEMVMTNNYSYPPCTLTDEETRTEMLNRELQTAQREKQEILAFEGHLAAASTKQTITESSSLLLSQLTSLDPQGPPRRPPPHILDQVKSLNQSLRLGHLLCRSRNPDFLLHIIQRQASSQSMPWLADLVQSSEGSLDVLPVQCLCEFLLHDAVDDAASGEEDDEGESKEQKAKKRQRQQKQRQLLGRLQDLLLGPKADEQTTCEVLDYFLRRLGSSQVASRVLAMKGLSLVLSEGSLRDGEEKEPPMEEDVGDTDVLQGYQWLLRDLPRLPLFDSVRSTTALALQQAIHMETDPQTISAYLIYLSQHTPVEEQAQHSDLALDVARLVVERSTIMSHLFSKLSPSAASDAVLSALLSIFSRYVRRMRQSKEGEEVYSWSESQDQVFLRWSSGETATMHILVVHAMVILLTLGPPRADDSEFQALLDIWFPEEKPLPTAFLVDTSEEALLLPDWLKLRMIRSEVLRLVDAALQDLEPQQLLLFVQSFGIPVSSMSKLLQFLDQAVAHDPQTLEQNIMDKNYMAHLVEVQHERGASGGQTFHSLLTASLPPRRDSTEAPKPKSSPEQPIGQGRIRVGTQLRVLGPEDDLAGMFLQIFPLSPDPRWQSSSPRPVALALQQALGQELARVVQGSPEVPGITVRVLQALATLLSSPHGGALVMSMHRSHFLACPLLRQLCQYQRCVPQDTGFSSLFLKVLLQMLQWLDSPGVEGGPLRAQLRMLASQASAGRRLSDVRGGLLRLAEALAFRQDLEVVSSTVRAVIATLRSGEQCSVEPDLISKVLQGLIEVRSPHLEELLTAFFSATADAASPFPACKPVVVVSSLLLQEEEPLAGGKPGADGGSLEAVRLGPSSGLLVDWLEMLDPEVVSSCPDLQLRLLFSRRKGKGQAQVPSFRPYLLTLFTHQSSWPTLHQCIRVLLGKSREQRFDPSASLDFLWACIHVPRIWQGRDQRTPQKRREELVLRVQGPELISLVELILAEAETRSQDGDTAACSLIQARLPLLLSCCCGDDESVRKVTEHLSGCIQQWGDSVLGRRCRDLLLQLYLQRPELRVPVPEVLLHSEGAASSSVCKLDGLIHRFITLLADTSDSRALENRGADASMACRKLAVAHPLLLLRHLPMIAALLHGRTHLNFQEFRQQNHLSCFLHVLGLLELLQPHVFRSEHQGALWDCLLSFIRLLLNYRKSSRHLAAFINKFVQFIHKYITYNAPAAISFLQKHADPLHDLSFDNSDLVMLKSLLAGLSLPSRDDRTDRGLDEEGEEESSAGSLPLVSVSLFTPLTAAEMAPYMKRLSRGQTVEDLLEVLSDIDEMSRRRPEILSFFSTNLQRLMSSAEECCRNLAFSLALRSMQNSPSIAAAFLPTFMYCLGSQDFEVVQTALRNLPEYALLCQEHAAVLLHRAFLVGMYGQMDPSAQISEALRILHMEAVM

For the target IGF2BP2 (UniProt Q9Y6M1), the log2 fold change with lapatinib is -0.034; with pictilisib, -0.015; with crizotinib it was 0.012; in experiment [1] it was -0.031; with duvelisib it was 0; with gandotinib, 0.009. The log2 fold change is -0.011 with tozasertib; 0.021 with doramapimod; -0.093 in the experiment with bafetinib; 0.048 in experiment [2]; -0.051 with nilotinib; 0.008 in experiment [3]. In addition, the log2 fold change with dasatinib was -0.055; in [4] it was -0.008; in experiment [5] it was 0.031; in the experiment with quisinostat, 0.012; in the experiment with tipifarnib, 0.028; in experiment [6], 0.06. Besides, the figures for the log2 fold change in experiment [7] and in [8] were 0.016 and 0.019, respectively.
On to ISY1 isoform 1 (UniProt Q9ULR0), for which the log2 fold change is -0.033 with lapatinib; 0.011 with pictilisib; 0.01 in the experiment with crizotinib; -0.022 in experiment [1]; 0.019 with duvelisib; 0.078 with gandotinib. The log2 fold change is -0.035 with tozasertib; 0.016 with doramapimod; -0.013 with bafetinib; 0.016 in [2]; 0.012 with nilotinib; 0.026 in experiment [3]. In addition, the log2 fold change is 0.002 with dasatinib; -0.024 in experiment [4]; -0.082 in [5]; -0.036 in the experiment with quisinostat; -0.018 with tipifarnib; 0.014 in experiment [6]. Besides, the log2 fold change in experiment [7] is -0.012; in [8] it was -0.01.
Regarding HAUS8 (UniProt Q9BT25), the log2 fold change with lapatinib is -0.022; in the experiment with pictilisib, -0.02; in the experiment with crizotinib, -0.055; in experiment [1] it was 0.057; with duvelisib, -0.075; with gandotinib, 0.045. Moreover, the log2 fold change with tozasertib was 0.027; with doramapimod, -0.007; with bafetinib, -0.037; in experiment [2], 0.027; in the experiment with nilotinib it was 0.025; in experiment [3] it was 0.026. Further, the log2 fold change with dasatinib was -0.073; in experiment [4], 0.005; in experiment [5], 0.015; in the experiment with quisinostat, -0.085; with tipifarnib it was 0.004; in experiment [6], 0.042. Moreover, the log2 fold change is 0.02 in experiment [7] and 0.006 in [8].
In the case of INTS1 (UniProt Q8N201), the log2 fold change is -0.051 with lapatinib; -0.011 in the experiment with pictilisib; -0.067 with crizotinib; 0.05 in experiment [1]; -0.04 with duvelisib; -0.136 with gandotinib. Also, the log2 fold change in the experiment with tozasertib was 0.007; with doramapimod, -0.001; with bafetinib, -0.164; in experiment [2], 0.031; with nilotinib it was -0.041; in [3] it was 0.012. The log2 fold change was -0.087 with dasatinib; 0.035 in experiment [4]; 0.028 in experiment [5]; -0.01 with quisinostat; 0.017 in the experiment with tipifarnib; 0.016 in experiment [6]. Besides, the log2 fold change in experiment [7] is -0.038; in experiment [8] it was 0.011.
As for IRF2BP1 (UniProt Q8IU81), the log2 fold change is -0.01 with lapatinib; 0.008 with pictilisib; -0.052 in the experiment with crizotinib; -0.004 in experiment [1]; -0.086 with duvelisib; 0.004 in the experiment with gandotinib. For the same target, the log2 fold change in the experiment with tozasertib was 0; with doramapimod, 0.105; with bafetinib it was -0.1; in [2] it was 0.043; with nilotinib, 0.018; in [3], 0.016. Besides, the log2 fold change in the experiment with dasatinib was -0.082; in [4], -0.019; in experiment [5] it was 0.032; with quisinostat, -0.099; in the experiment with tipifarnib, -0.124; in experiment [6] it was 0.057. For the same target, the log2 fold change in experiment [7] is -0.03; in [8] it was 0.045.
In the case of GRK2 (UniProt P25098), the log2 fold change with lapatinib is -0.063; in the experiment with pictilisib, 0.015; with crizotinib, -0.038; in experiment [1], 0.024; in the experiment with duvelisib, 0.017; in the experiment with gandotinib it was 0.077. The log2 fold change is -0.02 with tozasertib; 0.033 with doramapimod; -0.017 in the experiment with bafetinib; -0.035 in experiment [2]; 0.001 with nilotinib; 0.393 (active) in experiment [3]. Further, the log2 fold change with dasatinib is -0.058; in [4], 0.01; in experiment [5], 0; in the experiment with quisinostat, 0.034; with tipifarnib it was -0.001; in [6], 0.397 (active). The log2 fold change in [7] was 0.043; in experiment [8], -0.027.

These data come from the supplement of paper PMC10849652.
